# High-throughput results deposited in PubChem by NMMLSC.
# This is a sample that favours compounds with a hit; in the whole collection about 1.2% have one here.
# GSH fluor: compound fluoresces at 488/530 nm on GSH beads | GSH beads flow cytometry, compound fluorescence 488/530 nm; stronger effect = higher value | fluorescence (KMESF) at 10 µM | actives 0.25% (n = 190,000); in the data active means fluorescence above about 89;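 further: glutathione beads carrying GST-tagged Bcl family fusion proteins plus one bare bead set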
# RGS7-Gao reg: human RGS7-Galphao interaction regulation | P09471 | Multiplexed bead flow cytometry, RGS7-Galphao binding; actives lie on both sides | binding response (% of control), % at 10 µM | actives 0.35% (n = 220,000); in the data active means binding response below about 49% or above about 150%; inconclusive means no clear call, values can overlap the other calls; inactive means in between;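 further: fluorescent Galphao held in activated GDP-AlF4 state binding bead-coupled RGS7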
# RGS4-Gao reg: human RGS4-Galphao interaction regulation. Multiplexed bead flow cytometry, RGS4-Galphao binding; actives lie on both sides. binding response (% of control), % at 10 µM. actives 0.33% (n = 220,000); in the data active means binding response below about 49% or above about 150%; inactive means in between;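 further: fluorescent Galphao activated with aluminum fluoride binding bead-coupled RGS4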
# RGS16-Gao: modulates binding between human RGS16 and Galphao; O15492+P09471; bead-based flow cytometry RGS16-Galphao binding, fluorescence; actives lie on both sides; binding response (% of control), % at 10 µM; actives 0.38% (n = 220,000);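 further: Galphao activated by GDP with aluminum fluoride before binding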
# RGS8-Gao: modulates binding of RGS8 to human Galphao; P09471; multiplexed bead flow cytometry; actives lie on both sides; response (percent of control binding), % at 10 µM; actives 0.34% (n = 220,000); AID 1423; in the data active means response below about 60% or above about 140%; inactive means in between;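 further: Galphao activated as the GDP aluminium fluoride complex binding bead-coupled RGS8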
# Avidin fluor: avidin bead compound fluorescence profile; fluorescence (KMESF) at 10 µM; AID 1775; Avidin beads, compound fluorescence 488/530 nm, flow cytometry; stronger effect = higher value; actives 0.38% (n = 220,000); in the data active means fluorescence above about 47
# RGS4-Gao HTS: modulates binding between human RGS4 and Galphao. shares compounds with RGS16-Gao. multiplexed bead flow cytometry, RGS–Galpha-o binding. RGS4–Galpha-o binding response, % at 10 µM. actives 99% (n = 1,600);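 further: fluorescently labeled Galpha-o bound to GDP with aluminium fluoride binding biotinylated RGS beads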
# Avidin counter: counter-screen: compounds disrupting biotin binding to avidin beads; streptavidin beads, fluorescein-biotin binding, flow cytometry; shares compounds with RGS16-Gao; 1,700 tested, under 10 active; AID 1783; inhibition, % at 10 µM;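 active means inhibition above 50%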;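 further: median green fluorescence of gated singlet beads compared with DMSO control wells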
# RGS8-Gao single: RGS8-Galphao interaction regulation, single point confirmation | binding response (% of control), % at 10 µM | bead-based flow cytometry RGS8-Galphao binding, fluorescence; actives lie on both sides | actives 3% (n = 1,700) | shares compounds with RGS16-Gao; in the data active means binding response below about 72% or above about 130%; inactive means in between;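 further: Galphao activated as GDP AlF4 complex before binding bead RGS8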
# RGS7-Gao confirm: confirmation of regulators of human RGS7-Galphao interaction; shares compounds with RGS16-Gao; response (percent of control binding), % at 10 µM; bead-based flow cytometry RGS7-Galphao binding; actives lie on both sides; AID 1837; actives 7.8% (n = 1,700); in the data active means response below about 75% or above about 130%; inactive means in between;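 further: fluorescent Galphao activated with GDP and aluminum fluoride binding bead-coupled RGS7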
# RGS16-Gao single: confirmation of regulators of human RGS16-Galphao interaction. actives 4% (n = 1,700). response (% of control binding), % at 10 µM. bead-based flow cytometry, RGS16-Galphao binding; actives lie on both sides. shares compounds with RGS16-Gao; in the data active means response below about 74% or above about 130%; inactive means in between;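 further: Galphao activated as the GDP aluminium fluoride complex binding bead-coupled RGS16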
# RGS4-Gao confirm: RGS4-Galphao interaction regulation, single point confirmation; shares compounds with RGS16-Gao; RGS4-Galphao binding, multiplexed bead flow cytometry; actives lie on both sides; binding response (% of control), % at 10 µM; actives 4% (n = 1,700); in the data active means binding response below about 74% or above about 130%; inactive means in between
# RGS19-Gao conf: confirmation of regulators of human RGS19-Galphao interaction | actives 5% (n = 1,700) | shares compounds with RGS16-Gao | bead-based flow cytometry RGS19-Galphao binding; actives lie on both sides | response (percent of control binding), % at 10 µM | AID 1841; in the data active means response below about 50% or above about 160%; inactive means in between
# Target sequence (P09471 whole entry, looked up): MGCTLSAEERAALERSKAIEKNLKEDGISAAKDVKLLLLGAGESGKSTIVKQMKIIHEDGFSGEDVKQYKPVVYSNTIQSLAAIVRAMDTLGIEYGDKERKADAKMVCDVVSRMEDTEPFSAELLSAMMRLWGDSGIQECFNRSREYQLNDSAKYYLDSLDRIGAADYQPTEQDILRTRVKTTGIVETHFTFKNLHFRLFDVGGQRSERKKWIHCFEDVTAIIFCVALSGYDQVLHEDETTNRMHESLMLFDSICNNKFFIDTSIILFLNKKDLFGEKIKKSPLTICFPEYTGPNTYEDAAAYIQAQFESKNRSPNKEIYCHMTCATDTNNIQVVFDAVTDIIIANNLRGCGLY
# Target sequence (P49795 whole entry, looked up): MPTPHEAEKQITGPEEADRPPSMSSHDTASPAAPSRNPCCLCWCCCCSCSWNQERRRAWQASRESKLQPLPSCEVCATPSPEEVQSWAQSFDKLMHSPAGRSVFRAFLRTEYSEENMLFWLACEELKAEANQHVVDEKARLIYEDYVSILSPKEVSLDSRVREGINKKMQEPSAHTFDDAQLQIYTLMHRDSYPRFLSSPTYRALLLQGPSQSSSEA
# A number is an active result; 0 = inactive; ? = inconclusive; - = no result shown; [ ] = remark or other dose. Unless noted, how the calls were made is not given here.
SMILES,GSH fluor,RGS7-Gao reg,RGS4-Gao reg,RGS16-Gao,RGS8-Gao,Avidin fluor,RGS4-Gao HTS,Avidin counter,RGS8-Gao single,RGS7-Gao confirm,RGS16-Gao single,RGS4-Gao confirm,RGS19-Gao conf
CCOc1cccc2cc(-c3nnc(NCc4ccc5c(c4)OCO5)s3)c(=O)oc12,0,-,-,-,-,-,-,0,0,0,0,0,166.7[activator]
Nc1cccnc1Sc1ccc([N+](=O)[O-])cn1,0,5.8,4.3,0,5.6,0,-,0,0,131[activator],0,0,0
CC12c3ccccc3C(c3ccccc31)C1C(=O)N(c3cccnc3)C(=O)C12 (configuration not stated),0,0,0,0,0,0,-,-,-,-,-,-,-
CC(=O)c1cccc(NC(=O)c2nc(-c3ccccc3)oc2C)c1,0,0,0,0,0,0,-,-,-,-,-,-,-
NC(=O)c1ccc(F)cc1,0,18.5,24.3,11.8,15.1,0,-,0,0,0,0,0,0
O/N=C/c1ccc(OCc2ccccc2)c(Cl)c1,0,0,0,0,0,0,-,-,-,-,-,-,-
O=C(NC(=S)Nc1nc2ccccc2s1)c1cccs1,0,0,0,0,0,0,-,-,-,-,-,-,-
CCC(C)(C)n1nnnc1CN1CCN(c2ccc(OC)cc2)CC1,0,0,0,0,0,0,-,-,-,-,-,-,-
c1ccc(N(c2ccccc2)c2nc(-n3ccnc3)nc(-n3ccnc3)n2)cc1,0,-,-,-,-,-,-,0,0,0,0,0,0
O=C(CSc1nnnn1C1CCCCC1)Nc1ccc(F)cc1,0,0,0,0,0,0,-,-,-,-,-,-,-
Cc1ccc(C(C(=O)NC2CCCC2)N(C(=O)Cc2cccs2)c2cccc(C)c2C)o1 (configuration not stated),0,0,0,0,0,0,-,-,-,-,-,-,-
CC(C)CCn1c(CN2CCN(Cc3ccccc3)CC2)nc2c1c(=O)[nH]c(=O)n2C,0,0,0,0,145[activator],0,135,0,0,0,0,0,0
CCOC(=O)Nc1ccc(C)cc1NC(=O)OCC,0,0,0,0,0,0,-,-,-,-,-,-,-
CCOC(=O)c1cccc2c1-c1ccccc1/C2=N/O,0,0,0,0,0,0,-,-,-,-,-,-,-
CN1CCN(C(c2cccc(C(F)(F)F)c2)c2nnnn2Cc2ccccc2)CC1 (configuration not stated),0,0,0,0,144[activator],0,126,0,0,0,0,0,0
O=C1CCCc2ccccc2N1Cc1ccc(F)cc1,0,170[activator],0,0,0,0,111,0,0,0,0,0,0
Cn1cc(-c2nnnn2-c2ccc(Cl)cc2)c(=O)c2ccccc21,0,0,0,0,144[activator],0,130,0,0,0,0,0,0
Cc1cc(NC(=O)CCCOc2ccc(Cl)cc2Cl)no1,0,0,0,0,167[activator],0,142,-,-,-,-,-,-
